# The panel holds about 83,000 compounds, 20% with a hit somewhere; the sample as a whole holds those more often.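 Each cell line was grown in a 96-well plate and treated with one concentration of compound for 48 hours. Values below 10 were considered active.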 Unmarked numbers belong to inactive results. Calls of active or inactive are those of the source.
# Tests used:
# Assay in all cases: NCI-60 one-dose screen, 48 h (100 = growth as untreated, 0 = no growth, -100 = all killed)
# Settings in all cases: 10 µM unless noted
# [1] = tested on: HCT-15 colon
# [2] = tested on: HT29 colon
# [3] = tested on: SNB-75 CNS
# [4] = tested on: SNB-19 CNS
# [5] = tested on: U251 CNS
# [6] = tested on: PC-3 prostate
# [7] = tested on: SK-MEL-5 melanoma
# [8] = tested on: UACC-62 melanoma
# [9] = tested on: LOX IMVI melanoma
# [10] = tested on: SK-MEL-28 melanoma
Compound,growth [1],growth [2],growth [3],growth [4],growth [5],growth [6],growth [7],growth [8],growth [9],growth [10]
COC(=O)C(CC(=O)c1ccc(-c2ccccc2)cc1)c1ccccc1 (stereo not given),31.3%,6.34% (active),72.5%,75.5%,71.1%,64.4%,45.5%,51.3%,44.9%,70.9%
O=S(=O)(NCCCNc1cc(-c2cn(-c3ccccc3)nc2-c2cccc(O)c2)ccn1)c1ccc(C(F)(F)F)cc1,5.17% (active),2.83% (active),31.5%,51.4%,36.8%,13.7%,8.74% (active),27.4%,27.4%,21.7%
Cc1oc2nc[nH]c(=O)c2c1C(=O)/C=C/c1ccc(Cl)cc1,19.9%,12.9%,-11.4% (active),42%,24.3%,34.2%,37.5%,18.2%,8.44% (active),39.4%
C/C(=C\c1csc(C)n1)[C@@H]1C[C@@H]2O[C@]2(C)CCC[C@H](C)[C@H](O)[C@@H](C)C(=O)C(C)(C)[C@@H](O)CC(=O)N1,-93.4% (active),-10.4% (active),-19.4% (active),-41.4% (active),-100% (active),-63.9% (active),-89.9% (active),-93.7% (active),-100% (active),-43.3% (active)
COc1cccc(-c2nc3sccn3c2-c2ccnc(NCCNS(=O)(=O)c3ccccc3)n2)c1,42.9%,34%,79.8%,97.3%,71.9%,69.2%,28.2%,32.5%,48%,66.4%
O=C(O)C(Cc1ccccc1)N1C(=O)/C(=C/C(Cl)=C/c2ccc([N+](=O)[O-])cc2)SC1=S (stereo not given),41.2%,30.8%,43%,32.2%,8.38% (active),31.2%,2.03% (active),-56.4% (active),-74.2% (active),3.14% (active)
CCN1C(=O)N(CC)C2C1NN=c1s/c(=C\c3cccc(F)c3)c(=O)n12 (stereo not given),15.7%,10.4%,6.61% (active),34.6%,29.4%,24.7%,-30.7% (active),33.3%,24.4%,57.8%
CC(=O)Nc1ccc(S(=O)(=O)NC(CCC(=O)Nc2ccc(Cl)cc2)C(=O)O)cc1 (stereo not given),98.9%,106%,69.2%,100%,90.6%,97.5%,97.7%,67.5%,81.1%,94.4%
N#Cc1ncc(-c2ccc(F)c(F)c2F)c(NC2CCCCCC2)n1,76.1%,95.6%,72.2%,78.6%,59.1%,75.7%,89.9%,71.2%,84.6%,94%
Cc1cccc(NC(=O)c2sc3nc4c(cc3c2N)CCC4)c1C,20.1%,1.41% (active),13.9%,38%,16.6%,11.2%,24.4%,28.7%,24.5%,57.8%
c1ccn2nnnc2c1,99.8%,98.9%,106%,106%,92.7%,97.6%,103%,105%,91.9%,106%
CCOP(=O)(CCN1CCN(CCCCCOc2cc3c(cc2OC)C(=O)N2CCC[C@H]2C=N3)CC1)OCC,104%,80.4%,65.5%,91.5%,30.1%,76.2%,83.9%,94.6%,22%,120%
CC(Br)C(Br)c1cc2c(cc1Br)OCO2 (stereo not given),101%,96%,78.2%,111%,93.1%,79.2%,104%,108%,96.2%,105%
Nc1c(C(=O)Nc2ccccc2)sc2nc3c(cc12)CCCCC3,20.1%,-15.5% (active),-6.57% (active),22.1%,13.8%,9.02% (active),11.3%,5.45% (active),22.1%,36.6%
O=C(O)c1ccc(-n2c(=O)c3ccccc3c3ccccc3c2=O)cc1,104%,98.5%,92.9%,104%,102%,98.9%,104%,105%,103%,113%
COc1ccc(NC(=S)/N=c2\oc3c(OC)cccc3cc2-c2cc3ccccc3[nH]2)cc1,84.1%,82.8%,-12.2% (active),57.8%,75.7%,58.4%,72.1%,76.4%,76.8%,69.9%
CCCCOc1nc2c(C)cccc2cc1C1CNC(=O)c2ccccc2N1 (stereo not given),43.4%,61.4%,56.6%,47%,63.7%,40.1%,43.4%,29.1%,60.8%,66.4%
COc1cc2c(cc1OC)C1(C)N(CC2)C(=O)OC1(C)C (stereo not given),101%,115%,76.5%,105%,101%,97.3%,99.6%,106%,96.3%,112%
COc1cc(Cn2c(SCC(=O)Nc3ccc(Cl)cc3)nc3ccccc3c2=O)cc(OC)c1OC,72.8%,87.4%,27.1%,63.9%,75.4%,65.9%,49.8%,63.3%,56.1%,83.7%
Cc1cc(C(=O)CSc2nc3ccccc3c(=O)[nH]2)c(C)n1C,104%,96.6%,118%,95.5%,96.2%,83.9%,98.4%,90.5%,94.7%,121%
CCCCC(N)(C(=O)O)C1CCCC1 (stereo not given),96.2%,100%,93.5%,99.9%,91%,92.2%,105%,97.4%,99.4%,94.8%
COc1ccc(/C(=N/O)c2cc(F)c(F)c(OC)c2F)cc1O,22.9%,28%,-11% (active),38.8%,18.2%,21.5%,14.1%,29.8%,46.5%,66.9%
OC1CC2c3ccccc3C1c1ccccc12 (stereo not given),106%,110%,90.5%,117%,95.8%,100%,106%,103%,97.3%,112%
C=C1C(=O)O[C@H]2[C@H]1CC/C(COC(=O)NCCc1cccc(OC)c1)=C\CC[C@@]1(C)O[C@@H]21,5.34% (active),1.86% (active),76.1%,56.9%,66%,50.5%,87.6%,22.8%,3% (active),46.7%
O=C(CNc1c(Cl)cccc1Cl)Nc1ccc(-c2nc3ccccc3s2)cc1,2.42% (active),69.8%,59.2%,73.9%,27.7%,85.9%,21.2%,35.1%,-49.3% (active),104%

# — PubChem BioAssay (NCI)
